{"source": "the supplement of paper PMC9135407", "tested_on": "primary human hepatic stellate cells (donor 1)", "test": "scaled lipid accumulation score (0 = DMSO-like, 1 = nortriptyline-like); higher = stronger HSC inactivation (lipid re-accumulation), active = hit call of the paper", "settings": "48 h", "key": {"[1]": {"settings": "library stock concentration: 10 mM"}, "[2]": {"settings": "library stock concentration: 1 mM"}, "[3]": {"settings": "library stock concentration: 400 uM"}, "[4]": {"settings": "library stock concentration: 2 mM"}, "[5]": {"settings": "library stock concentration: 3.33 mM"}}, "note": "Where a name gives a salt, the structure may show the parent alone. The whole screen tested about 5,800 compounds, of which about 620 (11%) showed activity.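 The calls were made as follows: active = score above a cut-off or among the top three wells of a plate; in these data no inactive exceeds 0.85.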 For the sample, actives were picked, then their nearest neighbours and some compounds at random.", "data": [{"compound": "NC(C(=O)O)c1ccc(C(=O)O)c(C(=O)O)c1", "note": "(racemic)", "values": [{"measurement": "scaled lipid accumulation score", "setting": "[1]", "result": "≤ -0.006 (inactive)"}]}, {"compound": "C[C@@H]1CN(c2c(F)c(F)c3c(=O)c(C(=O)O)cn(C4CC4)c3c2F)C[C@H](C)N1", "values": [{"measurement": "scaled lipid accumulation score", "setting": "[1]", "result": "≤ 0 (inactive)"}]}, {"compound": "N=C(NO)NCC[C@H](N)C(=O)O", "values": [{"measurement": "scaled lipid accumulation score", "setting": "[2]", "result": "≤ 0 (inactive)"}]}, {"compound": "CC(=O)Oc1cccc(O)c1", "note": "[Resorcinol monoacetate]", "values": [{"measurement": "scaled lipid accumulation score", "setting": "[1]", "result": "0.063 (inactive)"}, {"measurement": "scaled lipid accumulation score", "setting": "library stock concentration: 13.1 mM", "result": "≤ 0 (inactive)"}]}, {"compound": "CCCCCCCC/C=C\\C/C=C\\C/C=C\\CCCC(=O)NCCO", "note": "[Mead ethanolamide]", "values": [{"measurement": "scaled lipid accumulation score", "setting": "[2]", "result": "0.017 (inactive)"}]}, {"compound": "CCCCCCCC/C=C\\C/C=C\\C/C=C\\CCCC(=O)NCCO", "note": "[5(Z),8(Z),11(Z)-Eicosatrienoic Acid Ethanolamide]", "values": [{"measurement": "scaled lipid accumulation score", "setting": "[2]", "result": "0.015 (inactive)"}]}, {"compound": "CCCCCCCCCCCCCCCC(=O)O[C@H](CC(=O)O)C[N+](C)(C)C", "values": [{"measurement": "scaled lipid accumulation score", "setting": "[1]", "result": "0.027 (inactive)"}]}, {"compound": "CCCOc1ccc(C=C2SC(=O)NC2=O)cc1", "values": [{"measurement": "scaled lipid accumulation score", "setting": "library stock concentration: 80 uM", "result": "≤ -0.001 (inactive)"}, {"measurement": "scaled lipid accumulation score", "setting": "[3]", "result": "≤ -0.001 (inactive)"}, {"measurement": "scaled lipid accumulation score", "setting": "[4]", "result": "≤ -0.001 (inactive)"}, {"measurement": "scaled lipid accumulation score", "setting": "[1]", "result": "≤ -0.001 (inactive)"}]}, {"compound": "OCC(O)CCO/N=C1\\C(c2c(O)[nH]c3ccccc23)=Nc2ccccc21", "note": "(stereo not drawn) [Indirubin Derivative E804]", "values": [{"measurement": "scaled lipid accumulation score", "setting": "[5]", "result": "≤ 0 (inactive)"}]}, {"compound": "Cl.Fc1ccc([C@@H]2CCNC[C@H]2COc2ccc3c(c2)OCO3)cc1", "note": "[Paroxetine Hydrochloride]", "values": [{"measurement": "scaled lipid accumulation score", "result": "1.22 (active)"}]}, {"compound": "c1ccc(N2CCN(CCCOc3ccc4c(c3)OCO4)CC2)cc1", "note": "[BP 554 maleate]", "values": [{"measurement": "scaled lipid accumulation score", "setting": "[1]", "result": "≤ 0 (inactive)"}]}, {"compound": "Cl.Fc1ccc([C@@H]2CCNC[C@H]2COc2ccc3c(c2)OCO3)cc1", "note": "[Paroxetine HCl]", "values": [{"measurement": "scaled lipid accumulation score", "setting": "[5]", "result": "0.491 (active)"}]}, {"compound": "Fc1ccc([C@@H]2CCNC[C@H]2COc2ccc3c(c2)OCO3)cc1", "note": "[Paroxetine hydrochloride]", "values": [{"measurement": "scaled lipid accumulation score", "setting": "[1]", "result": "0.808 (inactive)"}]}, {"compound": "Fc1ccc([C@@H]2CCNC[C@H]2COc2ccc3c(c2)OCO3)cc1", "note": "[Paroxetine hydrochloride hemihydrate (MW = 374.83)]", "values": [{"measurement": "scaled lipid accumulation score", "setting": "[1]", "result": "0.836 (inactive)"}]}, {"compound": "Fc1ccc([C@@H]2CCNC[C@H]2COc2ccc3c(c2)OCO3)cc1", "note": "[Paroxetine]", "values": [{"measurement": "scaled lipid accumulation score", "setting": "[1]", "result": "0.634 (inactive)"}]}, {"compound": "Fc1ccc([C@@H]2CCNC[C@H]2COc2ccc3c(c2)OCO3)cc1", "note": "[Paroxetine HCl] [listing 1 of 2 here]", "values": [{"measurement": "scaled lipid accumulation score", "setting": "[1]", "result": "0.355 (inactive)"}]}, {"compound": "Fc1ccc([C@@H]2CCNC[C@H]2COc2ccc3c(c2)OCO3)cc1", "note": "[Paroxetine HCl] [listing 2 of 2 here]", "values": [{"measurement": "scaled lipid accumulation score", "setting": "library stock concentration: 6.1 mM", "result": "1.01 (active)"}]}, {"compound": "COc1cc(F)c(C(C)C)cc1-c1ccc(C(F)(F)F)cc1CN1C(=O)O[C@H](c2cc(C(F)(F)F)cc(C(F)(F)F)c2)[C@@H]1C", "note": "[Anacetrapib (MK-0859)]", "values": [{"measurement": "scaled lipid accumulation score", "setting": "[5]", "result": "≤ 0 (inactive)"}, {"measurement": "scaled lipid accumulation score", "setting": "[1]", "result": "≤ 0 (inactive)"}]}, {"compound": "C=C1C[C@@H](O)[C@H](/C=C/[C@@H](O)CCCCC)[C@H]1C/C=C\\CCCC(=O)O", "note": "[9-deoxy-9-methylene Prostaglandin E2]", "values": [{"measurement": "scaled lipid accumulation score", "setting": "[2]", "result": "0.01 (inactive)"}]}, {"compound": "Cc1cc(C)cc(NC(=O)Cc2ccc(OC(C)(C)C(=O)O)cc2)c1", "note": "[Efaproxiral Sodium]", "values": [{"measurement": "scaled lipid accumulation score", "setting": "[5]", "result": "≤ 0 (inactive)"}, {"measurement": "scaled lipid accumulation score", "setting": "[1]", "result": "≤ -0.001 (inactive)"}]}, {"compound": "O=C1Cc2c([nH]c3ccc([N+](=O)[O-])cc23)-c2ccccc2N1", "note": "[Alsterpaullone]", "values": [{"measurement": "scaled lipid accumulation score", "setting": "[5]", "result": "≤ 0 (inactive)"}]}, {"compound": "COc1ccc(/C=C/C(=O)Nc2c(O)cccc2C(=O)O)cc1OC", "values": [{"measurement": "scaled lipid accumulation score", "setting": "[2]", "result": "≤ 0 (inactive)"}]}, {"compound": "O=C(c1ccccc1)c1ccc2n1CCC2C(=O)O", "note": "(stereo not drawn) [Ketorolac tris salt]", "values": [{"measurement": "scaled lipid accumulation score", "setting": "[1]", "result": "≤ -0.055 (inactive)"}]}, {"compound": "O=C(c1ccccc1)c1ccc2n1CCC2C(=O)O", "note": "(stereo not drawn) [Ketorolac]", "values": [{"measurement": "scaled lipid accumulation score", "setting": "[5]", "result": "≤ 0 (inactive)"}, {"measurement": "scaled lipid accumulation score", "setting": "[1]", "result": "≤ 0 (inactive)"}]}, {"compound": "O=C(c1ccccc1)c1ccc2n1CCC2C(=O)O", "note": "(stereo not drawn) [Ketorolac tromethamine]", "values": [{"measurement": "scaled lipid accumulation score", "result": "≤ 0 (inactive)"}, {"measurement": "scaled lipid accumulation score", "setting": "library stock concentration: 5.3 mM", "result": "≤ 0 (inactive)"}, {"measurement": "scaled lipid accumulation score", "setting": "[1]", "result": "0.024 (inactive)"}]}, {"compound": "O=C(c1ccccc1)c1ccc2n1CCC2C(=O)O", "note": "(stereo not drawn)", "values": [{"measurement": "scaled lipid accumulation score", "setting": "[1]", "result": "≤ 0 (inactive)"}]}, {"compound": "O=C(c1ccccc1)c1ccc2n1CCC2C(=O)O", "note": "(stereo not drawn) [Ketorolac (tromethamine salt)]", "values": [{"measurement": "scaled lipid accumulation score", "setting": "[2]", "result": "≤ 0 (inactive)"}]}, {"compound": "O=C(c1cccnc1)N1CCOCC1", "values": [{"measurement": "scaled lipid accumulation score", "setting": "[1]", "result": "0.163 (inactive)"}]}, {"compound": "COC(=O)[C@]12CCC(C)(C)C[C@H]1[C@H]1C(=O)C=C3[C@@]4(C)C=C(C#N)C(=O)C(C)(C)[C@@H]4CC[C@@]3(C)[C@]1(C)CC2", "note": "[Bardoxolone Methyl]", "values": [{"measurement": "scaled lipid accumulation score", "setting": "[5]", "result": "0.195 (inactive)"}, {"measurement": "scaled lipid accumulation score", "setting": "[1]", "result": "0.183 (inactive)"}]}, {"compound": "CC(C)OC(=O)CCC/C=C\\C[C@@H]1[C@@H](/C=C/[C@@H](O)COc2cccc(C(F)(F)F)c2)[C@H](O)C[C@@H]1O", "values": [{"measurement": "scaled lipid accumulation score", "setting": "[1]", "result": "≤ 0 (inactive)"}]}, {"compound": "O=C(/C=C\\n1cnc(-c2cc(C(F)(F)F)cc(C(F)(F)F)c2)n1)NNc1cnccn1", "values": [{"measurement": "scaled lipid accumulation score", "setting": "[5]", "result": "≤ -0.009 (inactive)"}, {"measurement": "scaled lipid accumulation score", "setting": "[1]", "result": "0.384 (inactive)"}]}, {"compound": "CC1(C)S[C@@H]2[C@H](NC(=O)[C@H](NC(=O)N3CCN(S(C)(=O)=O)C3=O)c3ccccc3)C(=O)N2[C@H]1C(=O)O", "note": "[Mezlocillin Sodium]", "values": [{"measurement": "scaled lipid accumulation score", "setting": "[5]", "result": "≤ 0 (inactive)"}, {"measurement": "scaled lipid accumulation score", "setting": "[1]", "result": "0.043 (inactive)"}]}, {"compound": "O=C(NCCN1CCC(n2c(=O)[nH]c3cc(Cl)ccc32)CC1)c1ccc(F)cc1", "note": "[Halopemide]", "values": [{"measurement": "scaled lipid accumulation score", "setting": "[2]", "result": "≤ 0 (inactive)"}]}, {"compound": "C[C@@H](CN1CCC(n2c(=O)[nH]c3cc(Cl)ccc32)CC1)NC(=O)c1ccc2ccccc2c1.Cl", "values": [{"measurement": "scaled lipid accumulation score", "setting": "[1]", "result": "1.12 (active)"}]}, {"compound": "C[C@@H](CN1CCC(n2c(=O)[nH]c3cc(Cl)ccc32)CC1)NC(=O)c1ccc2ccccc2c1", "values": [{"measurement": "scaled lipid accumulation score", "setting": "[2]", "result": "0.02 (inactive)"}]}, {"compound": "Brc1ccc(C2CN3CCSC3=N2)cc1", "note": "(single isomer, unassigned; (-)) [(-)-p-Bromotetramisole Oxalate]", "values": [{"measurement": "scaled lipid accumulation score", "setting": "[5]", "result": "≤ -0.009 (inactive)"}, {"measurement": "scaled lipid accumulation score", "setting": "[1]", "result": "0.192 (inactive)"}]}, {"compound": "C=CCNC(=O)c1cc([N+](=O)[O-])cc2c(=O)[nH]c(Nc3ccc(Cl)c(Cl)c3)nc12", "values": [{"measurement": "scaled lipid accumulation score", "setting": "[1]", "result": "0.02 (inactive)"}]}, {"compound": "Cc1nc(-c2ccccc2)c(-c2ccncc2)o1", "values": [{"measurement": "scaled lipid accumulation score", "setting": "[5]", "result": "≤ 0 (inactive)"}]}, {"compound": "CO[C@@H](C(=O)N1Cc2[nH]nc(NC(=O)c3ccc(N4CCN(C)CC4)cc3)c2C1)c1ccccc1", "note": "[listing 1 of 2 here]", "values": [{"measurement": "scaled lipid accumulation score", "setting": "[3]", "result": "≤ -0.005 (inactive)"}, {"measurement": "scaled lipid accumulation score", "setting": "[4]", "result": "≤ -0.005 (inactive)"}, {"measurement": "scaled lipid accumulation score", "setting": "[5]", "result": "0.533 (inactive)"}, {"measurement": "scaled lipid accumulation score", "setting": "[1]", "result": "0.779 (inactive)"}]}, {"compound": "CCc1cccc(CC)c1NC(=O)N1Cc2[nH]nc(NC(=O)c3ccc(N4CCN(C)CC4)cc3)c2C1", "values": [{"measurement": "scaled lipid accumulation score", "setting": "[5]", "result": "0.21 (inactive)"}, {"measurement": "scaled lipid accumulation score", "setting": "[1]", "result": "0.34 (inactive)"}]}, {"compound": "CO[C@@H](C(=O)N1Cc2[nH]nc(NC(=O)c3ccc(N4CCN(C)CC4)cc3)c2C1)c1ccccc1", "note": "[listing 2 of 2 here]", "values": [{"measurement": "scaled lipid accumulation score", "setting": "[1]", "result": "0.915 (active)"}]}]}
